Shown are actives, neighbours in structure and some others; about 2.3% of the full set was active somewhere.
CHO-K1 Ca ag = M1 agonist counterscreen hit in parental CHO-K1 cells | Fluo-8 calcium fluorescence; scaled to maximal ATP response, vehicle zero | activation, % at 3 µM | 0.48% of 360,000 active; in the data active means activation above about 15%;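 further: untransfected CHO-K1 host cells lacking M1 receptor as counterscreen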
CHRM1 antagonist = human CHRM1 antagonism. inhibition, % at 3 µM. CHO-K1 hM1, Fluo-8 calcium fluorescence, ACh EC80 antagonist. 1.3% of 360,000 active. P11229. AID 588852;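 active means percent inhibition above its own plate's cutoff, namely the mean of that plate's compound wells plus 3 SD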;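 further: peak over basal fluorescence ratio during 140 s after agonist addition; 0% = ACh EC80 plus DMSO and 100% = DMSO alone without agonist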
Target sequence (P11229 whole entry, looked up): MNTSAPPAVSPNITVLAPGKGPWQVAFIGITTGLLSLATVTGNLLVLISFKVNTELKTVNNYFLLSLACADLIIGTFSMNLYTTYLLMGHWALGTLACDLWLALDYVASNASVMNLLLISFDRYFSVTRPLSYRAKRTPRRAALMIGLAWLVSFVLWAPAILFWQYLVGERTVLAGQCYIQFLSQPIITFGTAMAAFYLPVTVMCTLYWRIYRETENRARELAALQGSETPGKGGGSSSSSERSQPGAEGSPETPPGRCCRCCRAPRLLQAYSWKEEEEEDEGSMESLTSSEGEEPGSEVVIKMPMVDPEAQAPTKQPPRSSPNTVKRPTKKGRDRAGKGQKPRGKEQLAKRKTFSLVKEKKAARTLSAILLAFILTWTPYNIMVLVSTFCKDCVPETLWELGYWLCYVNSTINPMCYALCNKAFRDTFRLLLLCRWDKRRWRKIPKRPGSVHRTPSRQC
CHO-K1 Ca PAM = M1 PAM counterscreen hit in parental CHO-K1 cells | ATP EC20, Fluo-8 calcium fluorescence; 0% at ATP EC20, 100% at ATP max | activation, % at 3 µM | 0.02% of 360,000 active | AID 602247;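 active means activation above the run cutoff, the mean activation of all test compounds plus 3 SD, cut at about 40% in these data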;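 further: peak over basal fluorescence ratio in a 140 s read after ATP addition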
CHRM1 PAM = positive allosteric modulators of human M1 muscarinic receptor; P11229; CHO-K1 hM1, Fluo-8 calcium fluorescence, ACh EC20; 0% = ACh EC20, 100% = maximal ACh; activation, % at 3 µM; 0.088% of 360,000 active; in the data active means activation above about 19%, passing the limit was not always enough
CHO-K1 Ca antag = M1 antagonist counterscreen hit in parental CHO-K1 cells; ATP-induced calcium, Fluo-8 fluorescence; inhibition, % at 3 µM; 0.6% of 360,000 active; AID 602250;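 active means inhibition above a per-plate cutoff, the plate's mean sample inhibition plus 3 SD, cut at about 24% in these data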;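 further: 0% = DMSO plus EC80 ATP and 100% = DMSO alone without ATP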
M1 ag = human M1 muscarinic receptor agonism | 0.33% of 360,000 active | activation, % at 3 µM | CHO-K1 hM1, Fluo-8 calcium fluorescence, agonist mode; 0% DMSO, 100% acetylcholine EC100 | AID 588814 | P11229;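 active means activation above the run's mean compound activation plus 3 SD, cut at about 16% in these data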;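 further: peak over basal fluorescence ratio within a 140 s kinetic read after compound addition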
The depositor's hits bear a star; . = not tested or not shown.

SMILES	CHO-K1 Ca ag	CHRM1 antagonist	CHO-K1 Ca PAM	CHRM1 PAM	CHO-K1 Ca antag	M1 ag
S=C(Nc1cc(Cl)cc(Cl)c1)NC1CCN(Cc2ccccc2)CC1	17.1*	23.9	-6.4	-3.6	25.2*	8.8
Cn1nc(C(F)(F)F)c(-c2ccc(Br)cc2)c1NC(=O)Nc1ccc(F)cc1F	9.0	38.3*	-20.6	-8.6	19.5	3.9
CN(CC(=O)Nc1ccccc1Br)C(=O)c1sccc1-c1ccccc1	0.2	12.5	-0.2	-4.8	14.9	0.3
CCOc1ccc(N(Cc2cc3cc(C)ccc3[nH]c2=O)S(=O)(=O)c2ccccc2)cc1	0.9	-1.0	11.1	3.4	-5.2	-2.3
COC(=O)c1c(-c2c(Cl)cccc2Cl)noc1C(=O)NNC(=O)N(C)C	2.8	12.8	5.6	-6.1	-2.1	-2.3
O=C(NCCCN1CCCCC1)c1ccc2c(c1)NC(=O)c1ccccc1S2	0.7	42.8*	9.6	-21.3	-12.1	-5.7
c1ccc(CCNc2ccnc3cc4ccccc4cc23)cc1	9.1	41.8*	-1.8	-20.9	12.6	-3.0
Cc1cc(NC(=O)c2ccc(Cl)cc2)n(CCC#N)n1	16.2*	-2.1	8.5	5.2	6.6	-0.3
CCOC(=O)c1sc2nc(NC(=O)C3CC3)sc2c1C	1.1	-8.1	16.8	7.0	-7.2	-1.1
O=C(O)C1CC=CCC1C(=O)Nc1ccccc1 (stereo not drawn)	-0.3	-4.6	-5.8	8.6	25.1*	-1.5
Cc1cccc(NC(=O)CCCn2cc([N+](=O)[O-])cn2)n1	1.2	-10.0	17.4	11.4	-13.9	-3.9
COc1ccc(C(=O)NC(=S)NNC(=O)c2ccc(C)cc2)cc1	82.0*	30.9	-25.5	-20.8	14.5	86.8*
CC(=O)NCCC(=O)N1CCCC(N(C)CCc2ccccc2)C1 (stereo not drawn)	-0.3	44.8*	6.3	-20.5	0.8	-9.2
COc1ccc(-c2cc(NC(C)=O)c3ncc(-c4ccccc4)n3c2)cc1OC	0.8	-0.6	-15.9	5.6	29.1*	0.7
CC(Oc1cc(F)ccc1[N+](=O)[O-])C(=O)Nc1ccc(S(=O)(=O)N2CCCC2)cc1 (stereo not drawn)	4.6	72.9*	2.3	-25.6	-1.7	-4.9
CC1(C)CC1C(=O)Nc1ccc([N+](=O)[O-])cc1Br (stereo not drawn)	0.2	-8.2	4.0	13.2	-2.3	-7.3
C[C@H](CO)N1C[C@H](C)[C@@H](CN(C)C(=O)Nc2ccc3c(c2)OCO3)Oc2c(NC(=O)Nc3ccc4c(c3)OCO4)cccc2C1=O	5.4	36.0*	-3.2	-16.0	-0.6	-3.3
Cc1ccc(/C=C/C(=O)NCCCN2CCN(CCCNC(=O)/C=C/c3ccc(C)cc3)CC2)cc1	-0.5	-10.5	14.6	5.5	-10.8	-8.0
CN(C)Cc1c(C(=O)N/N=C/CCc2ccccc2)nnn1-c1nonc1N	0.9	-24.6	4.6	14.8	-15.5	-1.1
Cc1ccc(C)c(Cn2nnc(C(=O)Nc3ccc4c(c3)OCCO4)c2N)c1	14.0	8.2	-24.9	5.2	18.6	28.1*
C/C=C/c1cccc(-c2nc(C(=O)N3CCCCC3)cc3c2[C@@H](CCO)N(C(=O)NC(C)C)C3)c1	0.7	.	-1.1	.	-3.1	.
CCOc1ccc(-c2c(C(=O)N/N=C/c3ccco3)nnn2-c2nonc2N)cc1	5.2	2.0	-17.0	-4.9	-6.7	18.2*
COc1ccc(C(=O)C2CCCN(C/C=C/c3ccccc3OC)C2)c(OC)c1 (stereo not drawn)	0.2	51.1*	-11.3	-28.3	11.7	-9.8
CS(=O)(=O)Nc1ccc(C(=O)NCc2ccccn2)cc1	0.3	-7.9	14.4	2.8	-8.1	-2.9
CCOC(=O)c1[nH]c(C)c(C(=O)OCC(=O)Nc2sc3c(c2C#N)CCCCC3)c1C	1.0	-3.0	-0.5	-3.0	5.6	-3.6
O=C(CSc1nnc(Cc2ccccc2)c(=O)[nH]1)Nc1ccccc1	0.5	-2.9	18.4	1.1	-7.4	-2.2
CC1(C(=O)Nc2cnc3ccccc3c2)CCN1Cc1ccc2ccccc2c1 (stereo not drawn)	3.2	12.7	31.0	-11.6	-14.1	-5.9

Compound activity deposited in PubChem BioAssay by The Scripps Research Institute Molecular Screening Center.
